The record followed here is ChEMBL document CHEMBL1961873, “Compounds: GSK PKIS; Assays: Nanosyn kinase panel” (2012).

The structures appear in SMILES notation.

Assay [1] has as its target Serine/threonine-protein kinase MRCK alpha (Homo sapiens) (UniProt Q5VT25). The following applies: at 0.1 µM.
For assay [2] the target is unchanged. The following applies: at 1 µM.
Assay [3] concerns the target Serine/threonine-protein kinase MRCK beta (Homo sapiens) (UniProt Q9Y5S2). Particulars: at 0.1 µM.
For assay [4] the target is unchanged. The following applies: at 1 µM.
Assay [5] addresses Ribosomal protein S6 kinase alpha-5 (Homo sapiens) (UniProt O75582). Particulars: at 0.1 µM.
For assay [6] the target is unchanged. Particulars: at 1 µM.
Assay [7] addresses Ribosomal protein S6 kinase alpha-4 (Homo sapiens) (UniProt O75676). The following applies: at 0.1 µM.
Assay [8] has the same target. Particulars: at 1 µM.
Assay [9] concerns the target Ribosomal protein S6 kinase beta-1 (Homo sapiens) (UniProt P23443). Particulars: at 0.1 µM.
For assay [10] the target is unchanged. Particulars: at 1 µM.
In assay [11] the target is T1, 3-phosphoinositide-dependent protein kinase 1 (Homo sapiens) (UniProt O15530).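 Further: values are mean inhibition of PDK1.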
T1 sequence (whole entry): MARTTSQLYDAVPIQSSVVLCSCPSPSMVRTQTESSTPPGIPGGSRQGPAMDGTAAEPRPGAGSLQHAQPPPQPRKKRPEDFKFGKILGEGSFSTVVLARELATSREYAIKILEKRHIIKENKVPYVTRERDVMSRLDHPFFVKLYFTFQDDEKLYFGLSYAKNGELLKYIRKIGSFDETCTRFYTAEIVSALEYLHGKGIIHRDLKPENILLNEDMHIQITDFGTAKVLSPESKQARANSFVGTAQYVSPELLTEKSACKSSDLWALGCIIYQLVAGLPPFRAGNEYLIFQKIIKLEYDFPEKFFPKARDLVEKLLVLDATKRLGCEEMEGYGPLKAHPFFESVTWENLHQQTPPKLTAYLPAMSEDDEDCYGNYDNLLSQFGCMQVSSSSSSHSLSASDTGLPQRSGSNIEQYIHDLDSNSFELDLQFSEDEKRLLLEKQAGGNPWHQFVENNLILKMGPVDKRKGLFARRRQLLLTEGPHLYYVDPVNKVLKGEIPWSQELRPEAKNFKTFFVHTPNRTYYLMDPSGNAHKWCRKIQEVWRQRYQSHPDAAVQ
The following applies: at 0.1 µM.

For assay [12], the target named is cAMP-dependent protein kinase catalytic subunit alpha (Homo sapiens) (UniProt P17612). The following applies: at 0.1 µM.
Assay [13] has the same target. Particulars: at 1 µM.
Assay [14] addresses Protein kinase C alpha type (Homo sapiens) (UniProt P17252). Particulars: at 0.1 µM.
Assay [15] shares this target. The following applies: at 1 µM.
The target of assay [16] is Protein kinase C beta type (Homo sapiens) (UniProt P05771). The following applies: at 0.1 µM.
The target is the same in assay [17]. The following applies: at 1 µM.
For assay [18], the target named is Protein kinase C eta type (Homo sapiens) (UniProt P24723). The following applies: at 0.1 µM.
The target is the same in assay [19]. Particulars: at 1 µM.
The target of assay [20] is Protein kinase C gamma type (Homo sapiens) (UniProt P05129). The following applies: at 0.1 µM.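 Further: values are mean percent inhibition of PKC gamma.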

Serine/threonine-protein kinase MRCK alpha (Homo sapiens), sequence (Q5VT25 whole entry): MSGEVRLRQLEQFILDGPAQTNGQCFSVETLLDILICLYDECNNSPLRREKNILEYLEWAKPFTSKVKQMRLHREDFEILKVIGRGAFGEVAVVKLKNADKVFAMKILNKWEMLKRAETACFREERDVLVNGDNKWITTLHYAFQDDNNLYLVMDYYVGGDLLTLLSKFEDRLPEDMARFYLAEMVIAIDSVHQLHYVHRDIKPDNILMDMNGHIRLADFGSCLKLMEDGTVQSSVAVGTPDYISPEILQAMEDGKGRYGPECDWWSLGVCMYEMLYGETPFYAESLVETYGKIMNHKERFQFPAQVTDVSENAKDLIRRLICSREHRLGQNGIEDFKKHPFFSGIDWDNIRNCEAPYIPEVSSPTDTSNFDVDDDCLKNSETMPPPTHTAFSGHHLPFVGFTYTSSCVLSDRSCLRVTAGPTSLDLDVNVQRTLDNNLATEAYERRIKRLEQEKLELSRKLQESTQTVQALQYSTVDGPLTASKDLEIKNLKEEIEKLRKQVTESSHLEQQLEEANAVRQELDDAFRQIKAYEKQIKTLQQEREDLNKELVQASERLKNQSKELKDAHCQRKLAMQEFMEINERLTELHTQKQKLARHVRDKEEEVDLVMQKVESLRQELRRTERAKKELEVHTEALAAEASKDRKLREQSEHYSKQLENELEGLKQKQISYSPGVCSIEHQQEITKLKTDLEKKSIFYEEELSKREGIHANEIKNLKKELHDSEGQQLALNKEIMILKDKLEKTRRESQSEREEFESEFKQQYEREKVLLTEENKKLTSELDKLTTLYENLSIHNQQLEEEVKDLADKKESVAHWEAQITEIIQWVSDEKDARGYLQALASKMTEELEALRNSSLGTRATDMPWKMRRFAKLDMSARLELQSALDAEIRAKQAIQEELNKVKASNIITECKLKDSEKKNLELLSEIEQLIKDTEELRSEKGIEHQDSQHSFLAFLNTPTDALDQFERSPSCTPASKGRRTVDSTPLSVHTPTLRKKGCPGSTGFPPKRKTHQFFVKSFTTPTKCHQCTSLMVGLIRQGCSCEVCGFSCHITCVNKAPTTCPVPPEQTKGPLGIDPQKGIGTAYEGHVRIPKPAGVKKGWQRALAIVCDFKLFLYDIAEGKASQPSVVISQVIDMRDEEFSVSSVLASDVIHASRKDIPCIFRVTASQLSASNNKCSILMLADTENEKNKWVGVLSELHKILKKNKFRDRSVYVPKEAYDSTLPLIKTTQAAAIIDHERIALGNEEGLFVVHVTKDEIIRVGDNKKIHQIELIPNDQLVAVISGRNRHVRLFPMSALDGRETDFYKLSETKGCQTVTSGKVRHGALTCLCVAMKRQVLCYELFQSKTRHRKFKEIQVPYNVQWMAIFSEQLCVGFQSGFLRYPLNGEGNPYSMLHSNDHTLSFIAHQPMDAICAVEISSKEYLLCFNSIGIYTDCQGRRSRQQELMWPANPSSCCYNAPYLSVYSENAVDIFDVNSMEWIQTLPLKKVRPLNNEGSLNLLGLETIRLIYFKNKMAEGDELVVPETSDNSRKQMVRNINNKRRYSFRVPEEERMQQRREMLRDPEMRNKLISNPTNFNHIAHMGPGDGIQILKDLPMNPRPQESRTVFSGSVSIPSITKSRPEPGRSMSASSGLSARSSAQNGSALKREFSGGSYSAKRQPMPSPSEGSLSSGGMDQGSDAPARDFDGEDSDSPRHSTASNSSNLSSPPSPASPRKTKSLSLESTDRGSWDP
Ribosomal protein S6 kinase alpha-4 (Homo sapiens), sequence (O75676 whole entry, looked up): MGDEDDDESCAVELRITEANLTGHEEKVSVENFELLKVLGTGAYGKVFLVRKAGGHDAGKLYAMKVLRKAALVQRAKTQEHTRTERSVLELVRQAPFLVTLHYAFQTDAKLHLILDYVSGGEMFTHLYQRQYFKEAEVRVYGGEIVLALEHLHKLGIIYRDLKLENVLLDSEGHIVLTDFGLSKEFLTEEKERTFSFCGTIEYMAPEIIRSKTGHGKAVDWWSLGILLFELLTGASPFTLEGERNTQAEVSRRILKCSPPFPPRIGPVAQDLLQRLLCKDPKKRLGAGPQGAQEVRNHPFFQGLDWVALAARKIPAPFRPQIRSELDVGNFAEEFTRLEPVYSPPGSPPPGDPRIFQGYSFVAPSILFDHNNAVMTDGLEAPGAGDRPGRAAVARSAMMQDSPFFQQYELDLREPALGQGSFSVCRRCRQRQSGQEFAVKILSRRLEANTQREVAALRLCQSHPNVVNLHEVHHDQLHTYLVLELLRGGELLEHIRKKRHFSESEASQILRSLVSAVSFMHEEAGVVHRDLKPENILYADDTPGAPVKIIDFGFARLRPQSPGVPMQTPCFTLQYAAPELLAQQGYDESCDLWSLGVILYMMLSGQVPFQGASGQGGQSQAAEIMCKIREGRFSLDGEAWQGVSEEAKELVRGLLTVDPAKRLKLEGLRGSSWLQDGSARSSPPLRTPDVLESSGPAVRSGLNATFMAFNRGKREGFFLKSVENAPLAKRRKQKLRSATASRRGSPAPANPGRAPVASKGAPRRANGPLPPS
Ribosomal protein S6 kinase alpha-5 (Homo sapiens), sequence (O75582 whole entry, looked up): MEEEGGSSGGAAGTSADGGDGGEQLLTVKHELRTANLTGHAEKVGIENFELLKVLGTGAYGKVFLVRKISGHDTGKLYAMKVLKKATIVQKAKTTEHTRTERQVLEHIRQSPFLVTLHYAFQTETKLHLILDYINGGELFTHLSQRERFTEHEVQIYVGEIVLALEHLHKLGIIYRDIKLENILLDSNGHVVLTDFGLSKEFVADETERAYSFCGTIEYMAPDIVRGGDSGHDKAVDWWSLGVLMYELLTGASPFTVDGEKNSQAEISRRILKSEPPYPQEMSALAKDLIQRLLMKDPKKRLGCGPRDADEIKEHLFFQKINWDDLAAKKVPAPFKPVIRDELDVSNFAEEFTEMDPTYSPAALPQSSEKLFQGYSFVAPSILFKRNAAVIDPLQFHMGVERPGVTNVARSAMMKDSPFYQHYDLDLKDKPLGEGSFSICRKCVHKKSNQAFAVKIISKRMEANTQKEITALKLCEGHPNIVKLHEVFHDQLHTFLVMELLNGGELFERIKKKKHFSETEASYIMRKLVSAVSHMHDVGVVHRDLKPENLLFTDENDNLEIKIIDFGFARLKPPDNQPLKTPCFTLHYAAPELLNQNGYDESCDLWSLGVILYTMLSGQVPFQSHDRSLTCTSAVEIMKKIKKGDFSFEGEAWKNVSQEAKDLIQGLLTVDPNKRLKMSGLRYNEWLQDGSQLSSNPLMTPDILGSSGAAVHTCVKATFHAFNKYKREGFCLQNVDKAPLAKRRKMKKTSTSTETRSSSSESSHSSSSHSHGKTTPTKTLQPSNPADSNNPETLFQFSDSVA
Protein kinase C eta type (Homo sapiens), sequence (P24723 whole entry): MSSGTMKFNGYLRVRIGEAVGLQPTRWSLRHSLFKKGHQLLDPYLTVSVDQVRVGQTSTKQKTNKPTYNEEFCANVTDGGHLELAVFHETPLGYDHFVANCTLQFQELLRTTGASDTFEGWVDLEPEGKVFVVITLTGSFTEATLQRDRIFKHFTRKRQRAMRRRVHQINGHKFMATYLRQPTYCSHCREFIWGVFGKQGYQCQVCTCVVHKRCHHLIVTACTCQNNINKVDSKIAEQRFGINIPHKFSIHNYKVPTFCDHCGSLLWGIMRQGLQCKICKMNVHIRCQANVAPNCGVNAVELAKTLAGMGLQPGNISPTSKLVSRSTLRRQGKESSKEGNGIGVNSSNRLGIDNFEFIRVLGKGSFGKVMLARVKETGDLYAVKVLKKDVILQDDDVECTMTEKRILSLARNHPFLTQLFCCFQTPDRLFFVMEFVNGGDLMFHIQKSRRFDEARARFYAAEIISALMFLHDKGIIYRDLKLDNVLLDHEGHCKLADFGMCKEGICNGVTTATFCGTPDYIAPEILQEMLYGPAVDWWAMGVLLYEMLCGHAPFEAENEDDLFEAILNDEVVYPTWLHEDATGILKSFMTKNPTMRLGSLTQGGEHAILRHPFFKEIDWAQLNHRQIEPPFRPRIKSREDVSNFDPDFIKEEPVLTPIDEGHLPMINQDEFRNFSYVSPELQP

One may read the inhibition as the change of the read-out against control, counted positive when it falls. On to `Cc1ccc(O)cc1Nc1ccnc2cc(-c3ccccn3)ccc12`, for which the inhibition is 0.02% in [1]; -2.04% in [2]; 1.37% in assay [3]; 0.2% in assay [4]; 4.25% in assay [5]; 3.29% in [6]. For the same molecule, the inhibition in assay [7] stood at 0.94%; in assay [8], 2.96%; in assay [9], 1.62%; in assay [10], 1.87%; in assay [11], 3.22%; in assay [12] it was 1.65%. The inhibition is 0.73% in assay [13]; 0.94% in [14]; 1.06% in assay [15]; -0.22% in assay [16]; 0.21% in assay [17]; 4.81% in assay [18]. Further, the inhibition was determined as 3.71% in assay [19] and 5.48% in [20].
Take `c1ccc(-c2nc3n(c2-c2ccc4c(c2)OCO4)CCC3)nc1`: the inhibition in assay [1] is 1.51%; in assay [2] it was -0.39%; in [3] it was 1.65%; in assay [4] it was 4.63%; in assay [5], 8.97%; in assay [6] it was 8.14%. Moreover, the inhibition in assay [7] worked out at 5.25%; in assay [8], 6.79%; in [9], 1.12%; in [10], 0.67%; in [11] it was 0.98%; in assay [12], 1.49%. The inhibition in [13] was determined as 5.08%; in assay [14] it was 0.9%; in [15] it was 1.8%; in assay [16] it was 3.53%; in [17], 5.04%; in [18], 1.35%. The figures for the inhibition in assay [19] and in assay [20] were 1.85% and 0%, respectively.
As to `NS(=O)(=O)c1ccc(Nc2ncc(-c3ccccc3)o2)cc1`, the inhibition is -0.91% in [1]; -1.21% in assay [2]; 0.24% in assay [3]; 1.14% in assay [4]; 3.01% in assay [5]; 4.81% in assay [6]. Moreover, the inhibition was 3% in assay [7]; 5.37% in [8]; 2.3% in [9]; 3.51% in assay [10]; 4.51% in assay [11]; 1.3% in assay [12]. Moreover, the inhibition was 3.27% in assay [13]; 0% in assay [14]; 1.96% in [15]; -0.16% in assay [16]; 1.54% in assay [17]; 3.2% in [18]. The inhibition turned out to be 1.9% in assay [19] and 1.28% in [20].
As to `COc1ccc(-c2nn3ncccc3c2-c2ccnc(Nc3ccc4c(c3)OCCO4)n2)cc1`, the inhibition in assay [1] was -0.27%; in assay [2], -2.49%; in assay [3], 0.2%; in assay [4] it was 0%; in assay [5], 0.41%; in [6], -0.38%. Moreover, the inhibition is 1.07% in assay [7]; -0.23% in assay [8]; 0.77% in assay [9]; -0.95% in assay [10]; -0.83% in [11]; 0.73% in [12]. Moreover, the inhibition was 2.32% in [13]; -1.17% in assay [14]; 0.51% in [15]; -1.85% in [16]; 3.69% in assay [17]; 1.65% in assay [18]. Also, the results for the inhibition in [19] and in assay [20] were 2.32% and 0.61%, respectively.
For `COc1ccc(-c2oc3ncnc(N)c3c2-c2ccc(NC(=O)Nc3cc(C(F)(F)F)ccc3F)cc2)cc1`, the inhibition in assay [1] was 0.52%; in [2], 6.52%; in assay [3] it was 0.63%; in [4], 1.86%; in assay [5], 5.16%; in assay [6], 16.1%. The inhibition came out at 4.9% in assay [7]; 24.2% in assay [8]; 11.7% in assay [9]; 68.2% in [10]; 1.13% in [11]; 3.34% in [12]. The inhibition in assay [13] was found to be 4.14%; in assay [14] it was 0.71%; in assay [15], 1.62%; in assay [16] it was 3.38%; in assay [17] it was 6.16%; in [18], 6.58%. Moreover, the inhibition came to 5.99% in assay [19] and 1.64% in assay [20].
Regarding `CCNC(=O)O[C@H]1CN[C@H](C#Cc2cc3ncnc(Nc4ccc(OCc5cccc(F)c5)c(Cl)c4)c3s2)C1`, the inhibition was 0.37% in assay [1]; -0.19% in assay [2]; 1.07% in assay [3]; 0.37% in [4]; 3.18% in assay [5]; 2.55% in [6]. For the same molecule, the inhibition in assay [7] amounted to 1.61%; in assay [8], 2.66%; in assay [9], 1.69%; in assay [10], 1.78%; in assay [11], 4.86%; in assay [12], 1.62%. For the same molecule, the inhibition in assay [13] was 1.22%; in [14], 0.4%; in assay [15], 1.1%; in assay [16], 0.61%; in assay [17], -2.05%; in assay [18], 3.54%. Moreover, the inhibition in assay [19] was -2.11%; in [20], -1.05%.
Turning to `CC1=C(C(=O)Nc2cc(Cl)c3[nH]ncc3c2)C(c2ccc(C(F)(F)F)cc2)CC(=O)N1` (stereo not given), the inhibition in assay [1] was found to be 17.2%; in assay [2], 64.6%; in assay [3], 23.8%; in assay [4], 65.5%; in [5] it was 56.3%; in [6], 81.7%. In addition, the inhibition came to 32.4% in [7]; 68.9% in assay [8]; 8.47% in assay [9]; 41.7% in [10]; 1.84% in [11]; 21.8% in [12]. Also, the inhibition turned out to be 71% in assay [13]; 0.91% in assay [14]; 1.52% in assay [15]; 0.15% in assay [16]; 2.02% in [17]; 5.7% in assay [18]. Also, the inhibition was 39.1% in [19] and 3.92% in assay [20].
